From PubChem BioAssay

System: XIP peptide (Xip251-270)
Test: compounds binding XIP fragment 251-270 – biochemical, small-molecule microarray, fluorescence 635/667 nm, 0.5 µg/mL protein, primary screen (AID 1183)
Details: fluorescence 635 nm, higher = more signal

Q: Which composite z-score does the source give for `COC(=O)CC=C1c2ccccc2[C@H](OC)[C@H]1C` here?
A: The composite z-score was -0.302.

Q: For `COc1ccc(OC[C@H]2CN3[C@@H](CC[C@@H](C)[C@@H]3c3ccc(Br)cc3)C(=O)O2)cc1`, which composite z-score is on record?
A: The composite z-score was 0.61.

Q: For `CC(C)=CCCC(C)=CCON=C1C[C@@H](O)[C@@H](O)[C@@H]2[C@@H]3C(=O)N(Cc4ccc5c(c4)OCO5)C(=O)[C@@H]3CC[C@@H]12`, which composite z-score is on record?
A: The composite z-score was 0.245.

Q: With `CO[C@@H]1C=CCC(=O)N[C@@H](C)C(=O)OC[C@@H](OC)[C@H](C)C=CCC(=O)OC[C@H]1C` as the molecule, how does the composite z-score read?
A: The composite z-score was 0.744.

Q: With `CC(C)=CCCC(C)=CCON=C1C[C@@H](O)[C@@H](O)[C@@H]2[C@@H]3C(=O)N(c4cccc(Oc5ccccc5)c4)C(=O)[C@@H]3CC[C@H]12` as the molecule, how does the composite z-score read?
A: Its composite z-score is -0.256.

Q: Which composite z-score does the source give for `COc1ccc(O[C@H]2C=C[C@@H](c3ccccc3)O[C@@H]2CON=C(C)CCN2CCCc3nc(C)c(C)cc32)cc1` here?
A: Its composite z-score is 0.693.

Q: With `CC(CCN1CCCCc2nc(C)c(C)cc21)=NO[C@H](C)c1cn([C@@H]2COC[C@H]2O)nn1` as the molecule, how does the composite z-score read?
A: The composite z-score was 0.382.

System: not listed separately
Test: blood-stage malaria parasite viability loss – strain 3D7, DAPI fluorescence, 100 nL, primary screen (AID 1184);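 further: parasites grown inside human red blood cells in medium with human serum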
Details: P. falciparum 3D7 growth, 3 d, higher = more signal

Q: Which z-score does the source give for `COc1ccc(COC(=O)NN=C2C[C@@H](O)[C@@H](O)[C@@H]3[C@@H]4C(=O)N([C@@H](C)c5ccccc5)C(=O)[C@@H]4CC[C@@H]23)cc1` here?
A: The z-score was -0.503.

Q: With `CCN1C(=O)[C@H]2[C@H]3[C@H](O)[C@H](O)CC(=NNC(=O)OCc4ccccc4)[C@H]3CC[C@H]2C1=O` as the molecule, how does the z-score read?
A: Its z-score is -0.114.

Q: For `O=C1[C@H]2[C@H]3[C@H](O)[C@H](O)CC(=NO[C@@H]4O[C@H](CO)[C@@H](O)[C@H](O)[C@H]4O)[C@@H]3CC[C@H]2C(=O)N1C[C@@H]1CCCO1`, which z-score is on record?
A: Its z-score is -1.49.

Q: Which z-score does the source give for `O=C1C[C@@H](O)[C@@H](O)[C@@H]2[C@@H]3C(=O)N(Cc4ccccc4)C(=O)[C@@H]3CC[C@H]12` here?
A: The z-score was -0.331.

Q: For `C[C@H]1CC[C@H]2C(=O)N[C@H](Cc3ccccc3)C(=O)N2[C@@H]1c1ccccc1`, which z-score is on record?
A: Its z-score is 0.388.

Q: With `O=C1CCCC=C1C(O)C1CCCCC1` (stereo not drawn) as the molecule, how does the z-score read?
A: The z-score was 0.247.

Q: For `CO[C@H]1C[C@@H]2C[C@H](O)CC(CC(=O)O[C@@H](C=CCC(C)C)C[C@@H]3CC[C@H](C)[C@@H](C1)O3)O2`, which z-score is on record?
A: The z-score was -0.825.

Q: For `CC(=O)OC[C@H]1O[C@H](CC=NOCC[C@@H]2C=C[C@H](OC(C)=O)[C@@H](COC(C)=O)O2)C=C[C@@H]1OC(C)=O`, which z-score is on record?
A: The z-score was 0.256.

Q: Which z-score does the source give for `COC(=O)CC=C[C@@H](C)[C@@H](C=NOC[C@@H](O)COCc1ccco1)NS(=O)(=O)c1ccc(C)cc1` here?
A: The z-score was -0.546.

Q: Which z-score does the source give for `COC(=O)[C@H](C)NC(=O)CCC1CC(OC(=O)NCc2cccc3ccccc23)CC2(CCCC(COC(=O)NCc3cccc(C(F)(F)F)c3)O2)O1` (stereo partly drawn) here?
A: Its z-score is -1.74.

Q: Which z-score does the source give for `COC(=O)C1=C(C)N(Cc2ccccc2)C2=C3C(=O)OCC[C@@H]3[C@@](O)(C(=O)OC)C(=O)N2[C@@H]1c1ccccc1` here?
A: The z-score was 0.964.

Q: With `COC(=O)CC=C[C@@H](C)[C@@H](C=NOC[C@@H](O)[C@H]1O[C@@H]2OC(C)(C)O[C@@H]2[C@H]1O)OC` as the molecule, how does the z-score read?
A: The z-score was 0.364.

Q: With `C#CCCCON=C1C[C@@H](O)[C@@H](O)[C@@H]2[C@@H]3C(=O)N(C[C@@H]4CCCO4)C(=O)[C@@H]3CC[C@H]12` as the molecule, how does the z-score read?
A: Its z-score is 0.211.

Q: For `CC(C)[C@@H](OCc1ccccc1)[C@H](C)C=NOC[C@@H](O)[C@H]1O[C@@H]2OC(C)(C)O[C@@H]2[C@H]1O`, which z-score is on record?
A: The z-score was -0.489.

Q: For `CCN1C(C)=C(C(=O)OC)[C@@H](c2ccccc2)N2C(=O)[C@](O)(C(=O)OC)CC(C(C)=O)=C12`, which z-score is on record?
A: The z-score was 0.752.

Q: With `COc1cccc([C@H](O)Cn2cc(-c3ccc(CON=C(C)C)cc3)nn2)c1` as the molecule, how does the z-score read?
A: The z-score was -1.11.

Q: With `COC(=O)CC=C[C@@H](C)[C@@H](C=NOC[C@@H](C)[C@H](OCc1ccccc1)C(C)C)NS(=O)(=O)c1ccc(C)cc1` as the molecule, how does the z-score read?
A: The z-score was -0.192.

Q: Which z-score does the source give for `O=C1C2=CC[C@H]3C(=O)N(c4ccc(F)cc4F)C(=O)[C@H]3[C@H]2[C@H](O)[C@@H]2O[C@H]12` here?
A: Its z-score is 0.569.

Q: Which z-score does the source give for `CCOC(=O)CCN1C(=O)[C@H]2[C@@H]3C(=CC[C@H]2C1=O)C(=O)[C@H]1O[C@H]1[C@H]3O` here?
A: The z-score was -1.5.

Q: Which z-score does the source give for `CC(CCN1CCCc2nc(C)c(C)cc21)=NOC[C@@H](O)COCc1ccco1` here?
A: Its z-score is 0.245.

Q: With `CC[C@@H](c1ccccc1)n1c(=O)n2n(c1=O)[C@H]1[C@H](O)[C@@H]3O[C@@H]3C(=NOCc3ccccc3)[C@H]1CC2` as the molecule, how does the z-score read?
A: The z-score was -1.81.

Q: For `CCOC(=O)CCN1C(=O)[C@H]2[C@H]3[C@H](O)[C@H](O)CC(=NNC(=O)OCc4ccc(OC)cc4)[C@H]3CC[C@H]2C1=O`, which z-score is on record?
A: Its z-score is 0.144.

Q: With `CCOC(=O)[C@H](CC(C)C)NC(=O)CCC1CC(OC(=O)NCCc2ccc(F)cc2)CC2(CCCC(COC(=O)NCc3cccc(C(F)(F)F)c3)O2)O1` (stereo partly drawn) as the molecule, how does the z-score read?
A: The z-score was -0.748.

Q: With `CCO[C@H](c1cc(OC)cc([N+](=O)[O-])c1OC)[C@H](C)[C@@H](OC)[C@H](C)C=CCC(=O)OC` as the molecule, how does the z-score read?
A: The z-score was -0.119.

Q: With `CCOC(=O)[C@H](Cc1ccccc1)NC(=O)CCC1CC(OC(=O)NCc2cccc3ccccc23)CC2(CCCC(COC(=O)NCC3CCCCC3)O2)O1` (stereo partly drawn) as the molecule, how does the z-score read?
A: Its z-score is -1.69.

Q: For `Cc1ccc(S(=O)(=O)N[C@@H]2COC(=O)CC=C[C@@H](C)[C@H](NS(=O)(=O)c3ccc(C)cc3)COC(=O)[C@H](C)NC(=O)CC=C[C@H]2C)cc1`, which z-score is on record?
A: Its z-score is -0.196.

Q: For `CC(C)=NOC(C)CN1CCCCc2nc(C)c(C)cc21` (stereo not drawn), which z-score is on record?
A: The z-score was 1.35.

Q: With `O=C(NN=C1C[C@@H](O)[C@@H](O)[C@@H]2[C@@H]3C(=O)N(Cc4ccc5c(c4)OCO5)C(=O)[C@@H]3CC[C@@H]12)OCc1ccccc1` as the molecule, how does the z-score read?
A: Its z-score is -1.1.

Q: For `COc1ccc(COC(=O)NN=C2C[C@@H](O)[C@@H](O)[C@@H]3[C@@H]4C(=O)N(C(C)(C)C)C(=O)[C@@H]4CC[C@@H]23)cc1`, which z-score is on record?
A: The z-score was 0.553.

Q: Which z-score does the source give for `COC(=O)CC=C1c2ccccc2[C@H](OC)[C@H]1C` here?
A: Its z-score is 0.406.

Q: Which z-score does the source give for `COc1ccc(OC[C@H]2CN3[C@@H](CC[C@@H](C)[C@@H]3c3ccc(Br)cc3)C(=O)O2)cc1` here?
A: Its z-score is -1.32.

Q: Which z-score does the source give for `CC(C)=CCCC(C)=CCON=C1C[C@@H](O)[C@@H](O)[C@@H]2[C@@H]3C(=O)N(Cc4ccc5c(c4)OCO5)C(=O)[C@@H]3CC[C@@H]12` here?
A: Its z-score is -0.526.

Q: For `CO[C@@H]1C=CCC(=O)N[C@@H](C)C(=O)OC[C@@H](OC)[C@H](C)C=CCC(=O)OC[C@H]1C`, which z-score is on record?
A: The z-score was -0.523.

Q: For `CC(C)=CCCC(C)=CCON=C1C[C@@H](O)[C@@H](O)[C@@H]2[C@@H]3C(=O)N(c4cccc(Oc5ccccc5)c4)C(=O)[C@@H]3CC[C@H]12`, which z-score is on record?
A: Its z-score is 0.395.

Q: For `COc1ccc(O[C@H]2C=C[C@@H](c3ccccc3)O[C@@H]2CON=C(C)CCN2CCCc3nc(C)c(C)cc32)cc1`, which z-score is on record?
A: The z-score was -1.96.

Q: With `CC(CCN1CCCCc2nc(C)c(C)cc21)=NO[C@H](C)c1cn([C@@H]2COC[C@H]2O)nn1` as the molecule, how does the z-score read?
A: Its z-score is 0.255.
